Source: PubChem BioAssay AID488969 (Vanderbilt High Throughput Screening Facility, 2010)
Over roughly 110,000 compounds, “z-score” has its median near -0.1; the highest 2% begin near 2. The entries come from a sample that favours the highest values as a whole. Activity calls are given as the source filed them.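 The calls were made as follows: active = z-score in the third read window above 3 or below -3; inactive = the rest.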

target: Metabotropic glutamate receptor 8 (Rattus norvegicus) (UniProt P70579); assay: mGluR8 Gi/Go-coupled signaling modulation – cell-based, rat, thallium flux, HTS, primary screen (AID 488969); conditions: HEK293 rat mGluR8, GIRK (G protein-gated inwardly rectifying potassium channel) thallium flux, FluoZin2; at 10 µM; stronger effect = higher value; submaximal glutamate (EC20) added with thallium
Sequence (P70579 whole entry, looked up): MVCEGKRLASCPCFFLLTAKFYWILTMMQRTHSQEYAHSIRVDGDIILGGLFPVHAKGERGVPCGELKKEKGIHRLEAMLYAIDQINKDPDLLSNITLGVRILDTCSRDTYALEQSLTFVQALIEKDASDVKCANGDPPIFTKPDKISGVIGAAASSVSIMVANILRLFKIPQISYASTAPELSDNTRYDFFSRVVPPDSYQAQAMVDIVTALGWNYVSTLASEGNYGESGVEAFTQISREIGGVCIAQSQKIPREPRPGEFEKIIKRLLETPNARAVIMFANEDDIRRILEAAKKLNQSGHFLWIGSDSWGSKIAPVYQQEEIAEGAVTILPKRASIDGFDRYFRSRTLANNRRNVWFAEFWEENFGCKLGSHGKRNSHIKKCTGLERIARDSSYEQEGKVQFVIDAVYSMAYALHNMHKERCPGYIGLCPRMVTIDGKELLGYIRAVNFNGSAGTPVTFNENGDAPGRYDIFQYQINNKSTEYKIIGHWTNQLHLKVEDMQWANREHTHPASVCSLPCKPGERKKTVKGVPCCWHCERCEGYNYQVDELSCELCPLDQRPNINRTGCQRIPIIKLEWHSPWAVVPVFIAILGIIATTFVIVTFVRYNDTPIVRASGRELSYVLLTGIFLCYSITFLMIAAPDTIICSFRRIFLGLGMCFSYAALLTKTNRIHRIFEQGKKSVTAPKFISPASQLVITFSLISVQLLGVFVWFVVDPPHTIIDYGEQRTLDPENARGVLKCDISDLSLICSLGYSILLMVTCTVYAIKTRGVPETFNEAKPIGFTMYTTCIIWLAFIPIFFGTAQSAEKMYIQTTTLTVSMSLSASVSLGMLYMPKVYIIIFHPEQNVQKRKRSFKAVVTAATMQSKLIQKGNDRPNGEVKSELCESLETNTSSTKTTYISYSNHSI

| Structure (SMILES) | z-score |
| --- | --- |
| COc1ccccc1N1C(N)=NC(N)=NC1(C)C | -0.0746 |
| NC(=O)C(Cc1ccccc1)NS(=O)(=O)c1ccc(N2CCCC2=O)cc1 (stereo not given) | 0.443 |
| CC(C)(C)C(=O)Nc1cc(NC(=O)C(C)(C)C)cc(C(=O)Nc2cc(C(=O)O)cc(C(=O)O)c2)c1 | 0.00761 |
| O=C(Oc1cccc2cccnc12)c1cccs1 | -0.532 |
| CCSc1nnc(NC(=O)c2cccc3ccccc23)s1 | -0.316 |
| Cc1cc(C)c2c(c1)/C(=N/NS(=O)(=O)c1ccccc1)CCC2 | -1.09 |
| CCN=C1SC(C(=O)Nc2cccc(C)c2)CC(=O)N1CC (stereo not given) | -0.145 |
| Cc1cc(C)c2c(N)c(C(=O)c3cccc(Cl)c3)sc2n1 | -0.231 |
| Nc1nonc1C(=O)NCCNCc1ccccc1OCc1ccccc1F | 1.61 |
| COc1ccc(C2NC(=O)c3n[nH]c(C)c32)c(OC)c1 (stereo not given) | 0.447 |
| Cc1cc(OCCN2CCCCC2)nc2ccccc12 | 0.234 |
| CC(C)(C)NCCOc1ccc(Br)cc1 | -0.0295 |
| CCc1ccc(C2NC(C(=O)O)CS2)cc1 (stereo not given) | -0.258 |
| CCN(CC)CCn1c(=S)[nH]c2ncccc2c1=O | 0.0629 |
| CN(c1ccc(C(=O)NCCSCc2ccco2)cc1)S(C)(=O)=O | -0.396 |
| COn1c(SC(C)C)nc2ccccc2c1=O | -0.948 |
| Nc1nc2n(n1)C(c1ccco1)CC(c1ccccc1)N2 (stereo not given) | -0.0773 |
| CCOC(=O)C=Nc1c(N)n(C)c(=O)n(C)c1=O | 2.44 |
| CC(C)CCn1c(Cl)nc2c1c(=O)n(C)c(=O)n2C | 2.04 |
| COc1ccc(OCC(=O)NNC(=O)C(=O)Nc2ccc(C)cc2)cc1 | 2.73 |
| Cc1ccc(C)c(OCC(=O)Nc2nc3ccc([N+](=O)[O-])cc3s2)c1C | 2.46 |
| Cc1ccccc1OC(=O)n1c(=S)oc2cc(Cl)ccc21 | 1.42 |
| FC(F)(F)c1cnc(NNC(=S)Nc2ccccc2Cl)c(Cl)c1 | 5.28 (active) |
| Cc1cccc(/C=c2\s/c(=C\C(=O)C(C)(C)C)[nH]c2=O)c1 | 9.35 (active) |

| Structure (SMILES) | z-score |
| --- | --- |
| Cc1cccc(N=C2NC(=O)/C(=C\c3cccs3)S2)c1 | 0.692 |
| CCC(=O)Nc1ccc(NC(=O)c2cccc(OC)c2)nc1 | 0.209 |
| C/C(=N/Nc1ccc(F)cc1)c1ccc(Cl)s1 | 0.13 |
| COc1cccc(NS(=O)(=O)c2ccc(NC(C)=O)cc2)c1 | -0.261 |
| CC(C)OC(=O)CSc1nnc(SCc2cccc3ccccc23)s1 | -0.157 |
| COC(=O)Cc1c(C)nc2nc(-c3ccco3)[nH]n2c1=O | 2.68 |
| COc1cccc(N2CCN(c3c4c(nc5ncnn35)CCC4)CC2)c1 | 5.19 (active) |
| CCc1ccc(N=c2c([N+](=O)[O-])nn(-c3ccccc3)n2O)cc1 | -0.133 |
| CCOC(=O)c1sc(NC(=S)NC(=O)c2ccccc2Cl)c(C(=O)OCC)c1C | 0.214 |
| Cc1ccc2nc3ccc(N4CCCCCCC4)nn3c(=O)c2c1 | -0.682 |
| COCCCn1c(SCc2nnc(-c3ccccc3)o2)nc2sc3c(c2c1=O)CCC3 | -0.256 |
| Cc1ccc(N2CC(C(=O)N/N=C/c3sccc3C)CC2=O)cc1 (stereo not given) | 3.3 (active) |
| Cc1cccc(-n2c(-c3csc(C)c3C)n[nH]c2=S)c1 | 0.00757 |
| CC(=O)/C(=N/Nc1ccccc1)Sc1nnc(C(O)c2ccccc2)n1-c1ccccc1 (stereo not given) | -0.33 |
| COc1ccc(NC(=O)CSc2nnc(Cc3cccn3C)n2-c2ccc(C)cc2)cc1OC | 2.03 |
| COn1c(=O)c(=O)n(O)c2ccccc21 | -0.141 |
| C=C(C)C1CC=C(C)/C(=N/NC(=O)COc2cccc(C)c2)C1 (stereo not given) | 8.9 (active) |
| CC(=O)Nc1ccc(Oc2nc(C)cc(C)n2)cc1 | 0.187 |
| CCOC(=O)CCc1c(C)c2ccc(OCC(=O)N(CC)CC)c(C)c2oc1=O | -0.0102 |
| Clc1ccc(OCc2cc(-c3ccccc3)no2)c(Cl)c1 | -0.0969 |
| Oc1cnc2ccccc2c1CN1CCOCC1 | -0.0791 |
| Cc1cccc(N2CSC3=C(C#N)C(c4ccc(C)o4)CC(=O)N3C2)c1 (stereo not given) | -0.375 |
| O=C(Nc1cccc(S(=O)(=O)N2CCCC2)c1)c1ccc2c(=O)n3c(nc2c1)CCCCC3 | -1.24 |
| COc1cc2c(C(=O)N3CCN(C)CC3)c(C)n(-c3ccccc3)c2cc1Br | -0.333 |

| Structure (SMILES) | z-score |
| --- | --- |
| S=C(N/N=C/c1ccc(Cl)cc1)N1CCOCC1 | 11.9 (active) |
| CCC(=O)c1ccc(N2CCCC2)c(F)c1 | 0.0378 |
| CNC(=S)NNC(=O)COc1ccccc1C | -0.0807 |
| Oc1oc(-c2ccccc2)nc1/C=N/c1nccs1 | 1.54 |
| CSc1ccccc1NC(=O)Nc1ccccc1 | 0.531 |
| O=C(NC(=S)NNC(=O)c1ccc(Cl)cc1Cl)c1cccnc1 | -0.129 |
| CCCCC1=C([O-])C2N=CC=CC2=[N+](c2ccccn2)C1=O (stereo not given) | -0.104 |
| CC(C)(C)CC(=O)NC(=S)Nc1ccccc1C(F)(F)F | 0.863 |
| COc1ccc(S(=O)(=O)N2CCN(C3Cc4ccccc4C3)CC2)cc1 | -0.439 |
| CC1(C)N=C(N)N=C(N)N1c1ccc(F)cc1F | -0.421 |
| Nc1c(S(=O)(=O)c2cccs2)c2nc3ccccc3nc2n1Cc1ccc2c(c1)OCO2 | -0.174 |
| COc1ccc(C(=O)NNC(=S)NC(=O)c2cc(-c3ccccc3)nc3ccccc23)cc1 | 2.35 |
| COc1cc(OC)cc(C(=O)Nc2ccc(-c3nc4ccccc4o3)cc2)c1 | -0.273 |
| CN1C2C=C3C(C#N)=C(N)C(C#N)(C#N)[C@@H](c4cccc(F)c4)[C@@H]3C1CC2 (stereo not given in full) | 1.32 |
| Cc1nn(-c2ccccc2)c(N2CCCC2)c1/C=N/NC(=S)Nc1ccccc1F | 2.42 |
| COc1ccccc1NC(=O)c1cccnc1 | 0.226 |
| COc1cc2c(cc1Cl)/C(=C\CCN(C)C)c1ccccc1S2 | -0.852 |
| COc1ccc(NC(=O)/C(=C/c2ccc3c(c2)OCO3)NC(C)=O)cc1 | -0.031 |
| CC(=O)Nc1cccc(C(=O)OC(C(=O)c2ccc(C)cc2)c2ccccc2)c1 (stereo not given) | 0.508 |
| CSc1ccccc1C(=O)Nc1cccc(C)c1 | -0.792 |
| Cc1c(C(=O)OC(C)C)sc(NC(=O)C2CCCO2)c1C(=O)OC(C)C (stereo not given) | -0.0386 |
| CCN(CC)S(=O)(=O)c1csc(C(=O)OCC(=O)c2ccccc2)c1 | -0.217 |
